Out of some 360,000 compounds screened, about 25,000 (6.9%) were called active. Inconclusive results (about 9%) are left out. The entries come from a sample that favours actives as a whole. Entries that show only a call come without a potency. Values without a mark were called inactive. The call rests on the fitted dose curve; in most records, active means well fitted inhibition curve with a large enough effect; inconclusive means small, poorly fitted or top-dose-only effect; inactive means flat fitted curve, though single readings scatter.
These compounds were tested against Luciferin 4-monooxygenase (Photinus pyralis) (UniProt P08659) (assay: qHTS profiling assay for firefly luciferase inhibitor/activator using purifed enzyme and Km concentrations of substrates (counterscreen for miR-21 project)). Conditions: purified FLuc, luminescence inhibition; series mostly up to 57.5 µM.
Outline: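 Biochemical qHTS of compounds, final roughly 60 µM downward over six points, against 10 nM purified firefly luciferase using Km concentrations of substrates (10 uM D-luciferin, 10 uM ATP) in Tris acetate pH 7.5 buffer; luminescence output.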
Further: nearly all actives have a fitted effect of over 55% in size.
Potency means the concentration at half of the fitted maximal effect.

Chain of Luciferin 4-monooxygenase (Photinus pyralis) (P08659 whole entry, looked up): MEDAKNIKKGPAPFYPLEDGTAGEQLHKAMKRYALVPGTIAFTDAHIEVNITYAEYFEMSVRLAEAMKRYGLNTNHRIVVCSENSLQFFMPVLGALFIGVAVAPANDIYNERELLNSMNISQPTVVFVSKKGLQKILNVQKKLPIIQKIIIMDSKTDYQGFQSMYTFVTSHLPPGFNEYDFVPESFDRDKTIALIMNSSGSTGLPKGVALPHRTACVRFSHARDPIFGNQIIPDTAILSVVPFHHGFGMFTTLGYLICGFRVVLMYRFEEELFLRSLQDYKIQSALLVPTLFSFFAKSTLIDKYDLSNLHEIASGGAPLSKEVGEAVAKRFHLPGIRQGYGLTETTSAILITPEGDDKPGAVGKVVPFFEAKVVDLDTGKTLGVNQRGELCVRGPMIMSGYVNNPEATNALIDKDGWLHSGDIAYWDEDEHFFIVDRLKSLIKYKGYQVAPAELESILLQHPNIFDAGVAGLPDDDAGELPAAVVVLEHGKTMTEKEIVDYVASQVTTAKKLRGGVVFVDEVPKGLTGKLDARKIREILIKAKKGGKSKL

SMILES | Potency | activity change, negative = inhibition
O=C(Cc1ccccc1)N/N=C/c1ccc(Cl)cc1Cl | inactive | 
O=C(NCCCN1CCOCC1)c1cc(-c2ccccc2F)no1 | inactive | 
O=c1oc2ccc(C#CC3(O)CCCCC3)cc2cc1-n1cc(-c2ccsc2)nn1 | inactive | 
COc1ccc(Cn2c(=O)n(-c3ccccc3C)c(=O)c3c4c(sc32)CN(C(C)=O)CC4)cc1 | inactive | 
CN(C)S(=O)(=O)c1cccc(NC(=O)COc2ccc3ccccc3c2)c1 | 6.01 µM (active) | 
COCCCNC(=O)c1ccc(NC(=O)c2nsc3ccccc23)cc1 | 16.9 µM (active) | 
Cc1ccc(C)c2sc(NC(=O)c3ccc(S(=O)(=O)N4CCCC4)cc3)nc12 | inactive | 
CCOC(=O)c1c(N)nn(C(=O)c2ccccc2)c1-c1ccccc1 | inactive | 
CCOc1ccc(NC(=O)Nc2cc(C)on2)cc1 |  | -5.5% [at 2.3 µM]
CC1=Nc2cc(C(=O)NCc3ccc(C)cc3)ccc2Sc2ccc(Cl)cc21 | inactive | 
CCOC(=O)c1c(N)n(-c2cccc(C)c2C)c2nc3ccccc3nc12 | inactive | 
CCn1c2ccccc2c2cc(CN3CCN(Cc4cccc(Cl)c4)CC3)ccc21 | inactive | 
CCCC(NCC(=O)Nc1ccccc1C(=O)NC1CC1)c1ccccc1 (stereo unspecified) | inactive | 
COc1ccccc1C(=O)NC(CCSC)C(=O)N1CCN(C(C)=O)CC1 (stereo unspecified) | inactive | 
CCOc1ccc(NC(=O)Cn2cc(C(=O)c3ccc(C)cc3)c(=O)c3cc4c(cc32)OCCO4)cc1 | inactive | 
CCOC(=O)c1cccc(NC(=O)c2cc(CN3CCCC3)on2)c1 | inactive | 
CC(=O)c1c(C)[nH]c(C(=O)OCC(=O)Nc2c(C)cccc2C)c1C | inactive | 
CCCCCc1ccc(-c2cn(Cc3ccc4ccccc4c3)nn2)cc1 | inactive | 
CSCC[C@H](NC(=O)OC(C)(C)C)C(=O)N/N=C/c1cc2ccc(C)cc2nc1Cl | inactive | 
COC(=O)c1sc(-c2ccc(C(C)(C)C)cc2)cc1NC(=O)/C=C/C(=O)O | 1.51 µM (active) | 
CCOc1ccc(S(=O)(=O)Nc2nc3cc(OC)ccc3s2)cc1 | inactive | 
CC(=O)c1cc(-c2ccccc2)n(CC(=O)NC2CCCCC2)c1C | inactive | 

SMILES | Potency | activity change, negative = inhibition
COc1ccccc1C(=O)NC(=O)COC(=O)C1CC1 | 9.53 µM (active) | 
CCN(Cc1ccccc1)C(=O)c1cn(-c2cccc(OC)c2)c(=O)c2ccccc12 | inactive | 
CCc1nnc(NC(=O)C2CCN(C(=O)c3ccccc3C)CC2)s1 | inactive | 
CCCCn1c(N)c(N(CCOC)C(=O)c2oc3ccc(OC)cc3c2C)c(=O)[nH]c1=O | inactive | 
CCOC(=O)c1sc(NC(=O)c2cc(S(=O)(=O)N3CCOCC3)ccc2C)nc1C | inactive | 
O=C(Nc1nnc(S(=O)(=O)N2CCCc3ccccc32)s1)c1cccc(F)c1 | inactive | 
CC(C)(C)c1ccc(CN2C(=O)c3ccccc3S2(=O)=O)cc1 | inactive | 
COC(=O)Cc1ccc(OCC(=O)NC2CCCC2)cc1 | inactive | 
Cc1ccc(-n2cc3ccc([N+](=O)[O-])cc3n2)cc1 | 0.953 µM (active) | 
CC(C)(C)C(=O)Nc1ccc(-c2cn3cccnc3n2)cc1 | 7.57 µM (active) | 
Cc1ccc(Cn2c(=O)n(-c3ccc(C)cc3)c(=O)c3c2c2cc(C)ccc2n3C)cc1 | inactive | 
Cc1ccc(OCC(=O)Nc2ccc(N3CCN(C(=O)c4ccco4)CC3)cc2)c(C)c1 | inactive | 
CCOC(=O)CSc1nnc(NC(=O)c2cccc(S(=O)(=O)N3CCCCC3)c2)s1 | inactive | 
O=C(COC(=O)CNC(=O)c1ccccc1F)NCC(F)(F)F | inactive | 
CN(CC(=O)Nc1c(Cl)cccc1Cl)C(=O)CC1OC(=O)c2ccccc21 (stereo unspecified) | inactive | 
O=C(CNC(=O)c1ccccc1Br)NNC(=O)c1cccs1 | inactive | 
CCOc1ccc(NCCC(=O)c2ccc3c(c2)OCO3)cc1 | 21.3 µM (active) | 
COC(=O)c1ccc(CSc2ccc(S(=O)(=O)N3CCCCC3)cn2)cc1 | inactive | 
CCN1CCC(N(Cc2ccc(F)cc2)C(=O)Nc2cc(C)ccc2C)CC1 | inactive | 
Fc1cc(F)c2nc(Nc3nc4c(F)cccc4s3)sc2c1 | 4.78 µM (active) | 
C/C(=N/NC(=O)c1cc(Cl)ccc1O)C12CC3CC(CC(C3)C1)C2 | 15.1 µM (active) | 
COc1cccc(CN2CCc3nc(SCC(=O)Nc4ccccc4)[nH]c(=O)c3C2)c1 | inactive | 

SMILES | Potency | activity change, negative = inhibition
CCOc1ccc(NC(=O)c2cnn(-c3ccccc3)c2-n2cccc2)cc1 | inactive | 
COc1cc(OC)cc(-c2c(-c3cccs3)c3cc(-c4ccc(OC)cc4F)ccc3n2C)c1 | inactive | 
CSc1cccc(NC(=O)CN2C(=O)CCc3cc(S(=O)(=O)N4CCCCC4)ccc32)c1 | inactive | 
COc1cc(OC)cc(-c2nc3nc(C)c(CCC(=O)Nc4ccc(C)cc4)c(C)n3n2)c1 | inactive | 
Cc1cccc(NC(c2cccc(F)c2)c2ccc3ccc(C)nc3c2O)n1 (stereo unspecified) | inactive | 
Cn1c(SCC(=O)c2ccccc2)ncc(C(=O)Nc2ccc(F)cc2)c1=O | inactive | 
CSc1ccccc1NC(=O)c1cnc2sc(C)cn2c1=O | 5.36 µM (active) | 
CCCN1C(=O)C(O)(CC(=O)c2ccc(CC)cc2)c2cc(Br)ccc21 (stereo unspecified) | inactive | 
COc1ccc(-c2nc(Cn3c(=O)cc(C)c4c(C)nn(-c5ccccc5)c43)c(C)o2)c(OC)c1 | inactive | 
Cc1cc(C)nc(N/N=C/c2ccncc2)n1 | inactive | 
CC(=O)C1=C(C)NC(=O)NC1c1ccc2c(c1)OCO2 (stereo unspecified) | inactive | 
O=C(Cc1ccccc1)Nc1ccc(C(=O)Nc2ccccc2C(=O)O)cc1 | inactive | 
COc1c(O)cc2oc(-c3ccc(O)c(O)c3)cc(=O)c2c1O | 19 µM (active) | 
Cc1ccc(Nc2nc(C)cc(C)c2C(N)=O)cc1 | inactive | 
O=C(Nc1ccc2c(c1)OCCO2)C1CCCN(c2ncccn2)C1 (stereo unspecified) | 0.953 µM (active) | 
CCCS(=O)(=O)c1c(Nc2ccccc2C)sc(C(=O)c2ccccc2)c1N | inactive | 
COc1ccc(CNC(=O)c2ccc(NC(=O)N3CC4CCCN4c4ccccc43)cc2)cc1 (stereo unspecified) | inactive | 
Cc1ccc(OCCCCc2c(C)n[nH]c2C)cc1 | inactive | 
O=C1CCCc2cc(S(=O)(=O)N3CCCC(C(=O)NCc4ccccc4)C3)ccc2N1 (stereo unspecified) | inactive | 
CC(C)C(=O)Nc1ccc2oc(=O)ccc2c1 | inactive | 
COc1cccc(NC(=O)c2ccccc2SC)c1 | inactive | 
Cc1ccccc1N1CC(C(=O)Nc2nnc(SCCC3OCCO3)s2)CC1=O (stereo unspecified) | inactive | 
